# Laboratory results from PMC5540273 (PLoS ONE, 2017).
# Key:
# Conditions in all cases: concentration: 1 μM, replicates: in singlicate; n = 1
# [1] = system: JAK1(JH2domain-pseudokinase)
# [2] = system: JAK2(JH1domain-catalytic)
# [3] = system: JAK3(JH1domain-catalytic)
# JNK1 = system: T1, JNK1
# T1 construct: gene MAPK8
# JNK2 = system: T2, JNK2
# T2 construct: gene MAPK9
# JNK3 = system: T3, JNK3
# T3 construct: gene MAPK10
# KIT-autoinhibited = system: KIT-autoinhibited
# KIT = system: KIT
# LATS1 = system: LATS1
# LATS2 = system: LATS2
# LCK = system: LCK
# LIMK1 = system: LIMK1
# LIMK2 = system: LIMK2
# LKB1 = system: T4, LKB1
# T4 construct: gene STK11
# LOK = system: T5, LOK
# T5 construct: gene STK10
# LRRK2 = system: LRRK2
# LTK = system: LTK
# LYN = system: LYN
# LZK = system: T6, LZK
# T6 construct: gene MAP3K13
# MAK = system: MAK
# 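Further: KINOMEscan kinase panel screen.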
Compound,%Inh [1],%Inh [2],%Inh [3],%Inh (JNK1),%Inh (JNK2),%Inh (JNK3),%Inh (KIT-autoinhibited),%Inh (KIT),%Inh (LATS1),%Inh (LATS2),%Inh (LCK),%Inh (LIMK1),%Inh (LIMK2),%Inh (LKB1),%Inh (LOK),%Inh (LRRK2),%Inh (LTK),%Inh (LYN),%Inh (LZK),%Inh (MAK)
CN(c1ccc(NC(=O)N2CCN(CCCN3CCOCC3)CC2)cc1)c1ccnc(Nc2ccc(CS(C)(=O)=O)cc2)n1.Cl [GW830899],44%,65%,14%,46%,0%,0%,0%,98.8%,0%,0%,16%,2%,6%,0%,72%,0%,0%,0%,0%,0%
O=C(O)C(F)(F)F.O=c1[nH]ccc2nc(N[C@@H]3CCNC3)nc(Nc3cc(Cl)cc(Cl)c3)c12 [GSK2188764],98%,92.2%,100%,36%,7%,25%,2%,73%,42%,59%,0%,19%,13%,43%,70%,97.3%,31%,21%,7%,16%
O=C(Nc1c(F)cccc1F)c1cc(C(=O)c2ccccc2F)c[nH]1 [GSK1326180],0%,0%,0%,4%,17%,0%,0%,9%,0%,0%,8%,3%,0%,0%,28%,6%,0%,0%,0%,0%
Cl.O=C(Nc1ccc(Oc2ccc3[nH]c(NC(=O)c4ccco4)nc3c2)cc1)Nc1cc(C(F)(F)F)ccc1F [GW683134],0%,43%,0%,15%,33%,0%,1%,100%,30%,0%,98.4%,17%,0%,0%,99.7%,65%,74%,70%,0%,19%
c1ccc(Oc2ccc(Nc3ccnc4cc(-c5ccc(CN6CCCCC6)o5)ccc34)cc2)nc1 [GW567143],0%,2%,0%,22%,30%,7%,8%,96.5%,0%,0%,88%,0%,0%,6%,39%,35%,0%,6%,12%,4%
CC(C)(C)c1ccc(C(=O)Nc2cn3cc(-n4ccnc4)ccc3n2)cc1,2%,26%,0%,5%,0%,0%,20%,98.4%,0%,0%,0%,0%,10%,0%,0%,12%,0%,10%,0%,18%
Cl.N#CCc1ccc(Nc2nccc(Nc3ccc(Oc4ccccc4)cc3)n2)cc1 [GW639905],0%,85%,0%,38%,31%,23%,0%,97.4%,5%,0%,90.6%,25%,11%,0%,0%,58%,42%,62%,0%,20%
Cc1ccc(O)cc1Nc1ccnc2ccc(C(C)(C)C)cc12 [GW856805],20%,64%,0%,43%,29%,15%,22%,96.9%,0%,0%,98.6%,0%,0%,33%,16%,67%,11%,69%,0%,23%
O=C(O)C(F)(F)F.O=c1[nH]ccc2nc(N[C@@H]3CCNC3)nc(Nc3ccc4c(c3)S(=O)(=O)CC4)c12 [GSK2181306],98%,98.4%,100%,83%,54%,78%,0%,73%,51%,80%,40%,0%,0%,2%,97.2%,94.5%,29%,7%,6%,93.5%
Fc1cc(Cl)ccc1Nc1ccnc2cc(-c3ccc(CN4CCSCC4)o3)ccc12 [GW560106],0%,0%,0%,13%,34%,1%,11%,100%,73%,0%,98.4%,0%,0%,11%,73%,22%,61%,74%,32%,32%
